# Results taken from PubChem BioAssay (NCI).
# The panel holds about 79,000 compounds, 15% with a hit somewhere; the sample as a whole holds those more often. Values without a mark were called inactive. Calls of active or inactive are those of the source. No stated cut-off is given here; in the data, active means growth inhibition above about 70%; inactive means the rest.
# Columns and labels:
# [1] = NCI Yeast Anticancer Drug Screen. Data for the rad52 strain (AID 147);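 further: 0% = growth of vehicle-treated control cultures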; conditions: S. cerevisiae rad52 mutant growth inhibition, hits give high values
# Procedure, shortened: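 Genetically altered yeast (DNA damage repair defect) treated with compound; inhibition calculated relative to vehicle.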
# [2] = NCI Yeast Anticancer Drug Screen. Data for the wt1 strain (AID 149);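 further: 0% = growth of vehicle-treated wt1 cultures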; conditions: S. cerevisiae wt1 strain (SPY 50644) growth inhibition, hits give high values
# Procedure, shortened: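 Readout: yeast growth inhibition, normalised to vehicle controls, in the wt1 strain exposed to test compounds.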
# [3] = NCI Yeast Anticancer Drug Screen. Data for the rad50EPP+ strain (AID 151);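 further: 0% = growth of vehicle-treated control cultures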; conditions: S. cerevisiae rad50 mutant strain, hits give high values
# Procedure, shortened: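 Strain rad50EPP+; compound exposure; % growth inhibition vs vehicle.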
# [4] = NCI Yeast Anticancer Drug Screen. Data for the mgt1 strain (AID 153); conditions: S. cerevisiae mgt1 mutant growth inhibition, hits give high values
# Procedure, shortened: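 Read-out: yeast growth inhibition vs vehicle control. Strain mgt1, drawn from a panel altered in DNA damage repair or cell cycle control.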
# [5] = NCI Yeast Anticancer Drug Screen. Data for the rad50 strain (AID 155);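 further: 0% = growth of vehicle-only cultures of the same strain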; conditions: S. cerevisiae rad50 strain growth inhibition, hits give high values
# Procedure, shortened: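 Compounds were tested on a yeast strain with an engineered DNA damage repair alteration; the reported value is growth inhibition normalised to vehicle treatment.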
# [6] = NCI Yeast Anticancer Drug Screen. Data for the mec2-1 strain (AID 157); conditions: S. cerevisiae mec2-1 strain, hits give high values
# Procedure, shortened: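 Cells of the genetically defined mec2-1 yeast strain are incubated with test compound. Inhibition of growth is calculated against vehicle-treated controls.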
# [7] = NCI Yeast Anticancer Drug Screen. Data for the rad14 strain (AID 159);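 further: 0% = growth of vehicle-treated control cultures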; conditions: S. cerevisiae rad14 strain growth inhibition, hits give high values
# Procedure, shortened: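 Compound-treated yeast with a defined DNA-repair lesion; growth inhibition normalised to vehicle-treated cultures.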
# [8] = NCI Yeast Anticancer Drug Screen. Data for the sgs1 mgt1 strain (AID 161);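 further: 0% = growth of cultures given vehicle only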; conditions: S. cerevisiae sgs1 mgt1 strain, hits give high values
# Procedure, shortened: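 Mutant yeast exposed to compound; growth scored against vehicle-only wells.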
# [9] = NCI Yeast Anticancer Drug Screen. Data for the CLN2oe strain (AID 163);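 further: 0% = growth of vehicle-only control cultures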; conditions: S. cerevisiae CLN2oe strain, hits give high values
# Procedure, shortened: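 Strain altered in cell-cycle control, incubated with compound; growth compared to solvent-treated controls.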
# [10] = NCI Yeast Anticancer Drug Screen. Data for the cln2 rad14 strain (AID 165);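 further: 0% = growth equal to vehicle treated cultures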; conditions: S. cerevisiae cln2 rad14 strain, hits give high values
# Procedure, shortened: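 The screen exposed genetically defined yeast (cln2 rad14) to test compounds and scored growth inhibition relative to vehicle-treated controls.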
# [11] = NCI Yeast Anticancer Drug Screen. Data for the bub3 strain (AID 167); conditions: S. cerevisiae bub3 mutant strain, hits give high values
# Procedure, shortened: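 Growth of a checkpoint-deficient yeast mutant is measured after compound exposure. Values represent inhibition relative to vehicle.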
# [12] = NCI Yeast Anticancer Drug Screen. Data for the wt2 strain (AID 169);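 further: 0% = growth of vehicle-treated yeast cultures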; conditions: S. cerevisiae wt2 strain growth inhibition, hits give high values
# Procedure, shortened: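 Steps: yeast strain treated with compound; growth recorded; inhibition calculated relative to cultures given vehicle alone.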
# [13] = NCI Yeast Anticancer Drug Screen. Data for the mlh1 strain (AID 171);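 further: 0% = growth of vehicle-treated control cultures of the same strain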; conditions: S. cerevisiae mlh1 strain growth inhibition, hits give high values
# Procedure, shortened: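 Yeast screen: mutant strain plus compound, growth scored against vehicle control wells.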
# [14] = NCI Yeast Anticancer Drug Screen. Data for the sgs1 strain (AID 173);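 further: 0% = growth of vehicle-only control cultures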; conditions: S. cerevisiae sgs1 mutant, hits give high values
# Procedure, shortened: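 Inhibition of yeast growth served as the measure. The mutant strain was treated with each compound, and growth was normalised to cultures receiving vehicle alone.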
# [15] = NCI Yeast Anticancer Drug Screen. Data for the mlh1 rad18 strain (AID 175); conditions: S. cerevisiae mlh1 rad18 strain growth inhibition, hits give high values
# Procedure, shortened: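 Compound-treated yeast growth, normalised to vehicle controls. Strain bears defined DNA repair mutations.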
# [16] = NCI Yeast Anticancer Drug Screen. Data for the rad18 strain (AID 177); conditions: S. cerevisiae rad18 mutant growth inhibition, hits give high values
# Procedure, shortened: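 Inhibition values reflect reduced yeast growth compared with vehicle-treated controls, using a strain engineered with a DNA damage repair defect.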
# [17] = at 5.0 µM (retest, dose inferred, filed as 0.5)
# [18] = at 50.0 µM (retest, dose inferred, filed as 5.0)
compound,measurement,setting,value
CCN(CC)CC[n+]1ccc2c(C)c3[nH]c4ccc(O)cc4c3c(C)c2c1,growth inhibition,[1]; at 1.2 µM,13%
same,growth inhibition,[1]; at 3.7 µM,41%
same,growth inhibition,[1]; at 11.0 µM,67%
same,growth inhibition,[1]; at 33.0 µM,87% (active)
same,growth inhibition,[1]; at 100.0 µM,95% (active)
same,growth inhibition,[2]; at 1.2 µM,0%
same,growth inhibition,[2]; at 3.7 µM,-1%
same,growth inhibition,[2]; at 11.0 µM,3%
same,growth inhibition,[2]; at 33.0 µM,4%
same,growth inhibition,[2]; at 100.0 µM,8%
same,growth inhibition,[3]; at 1.2 µM,4%
same,growth inhibition,[3]; at 3.7 µM,16%
same,growth inhibition,[3]; at 11.0 µM,46%
same,growth inhibition,[3]; at 33.0 µM,88% (active)
same,growth inhibition,[3]; at 100.0 µM,91% (active)
same,growth inhibition,[4]; at 1.2 µM,0%
same,growth inhibition,[4]; at 3.7 µM,-1%
same,growth inhibition,[4]; at 11.0 µM,0%
same,growth inhibition,[4]; at 33.0 µM,3%
same,growth inhibition,[4]; at 100.0 µM,8%
same,growth inhibition,[5]; at 1.2 µM,13%
same,growth inhibition,[5]; at 3.7 µM,42%
same,growth inhibition,[5]; [17],36%
same,growth inhibition,[5]; at 11.0 µM,72% (active)
same,growth inhibition,[5]; at 33.0 µM,89% (active)
same,growth inhibition,[5]; [18],87% (active)
same,growth inhibition,[5]; at 50.0 µM,95% (active)
same,growth inhibition,[5]; at 100.0 µM,93% (active)
same,growth inhibition,[6]; at 1.2 µM,-2%
same,growth inhibition,[6]; at 3.7 µM,-13%
same,growth inhibition,[6]; [17],9%
same,growth inhibition,[6]; at 11.0 µM,9%
same,growth inhibition,[6]; at 33.0 µM,8%
same,growth inhibition,[6]; [18],4%
same,growth inhibition,[6]; at 50.0 µM,-11.9%
same,growth inhibition,[6]; at 100.0 µM,43%
same,growth inhibition,[7]; at 1.2 µM,-3%
same,growth inhibition,[7]; at 3.7 µM,-5%
same,growth inhibition,[7]; at 11.0 µM,3%
same,growth inhibition,[7]; at 33.0 µM,3%
same,growth inhibition,[7]; at 100.0 µM,60%
same,growth inhibition,[8]; [17],4%
same,growth inhibition,[8]; [18],13%
same,growth inhibition,[8]; at 50.0 µM,1.5%
same,growth inhibition,[9]; at 1.2 µM,-8%
same,growth inhibition,[9]; at 3.7 µM,-4%
same,growth inhibition,[9]; at 11.0 µM,-8%
same,growth inhibition,[9]; at 33.0 µM,-8%
same,growth inhibition,[9]; at 100.0 µM,16%
same,growth inhibition,[10]; [17],-2%
same,growth inhibition,[10]; [18],18%
same,growth inhibition,[10]; at 50.0 µM,-21.6%
same,growth inhibition,[11]; at 1.2 µM,-10%
same,growth inhibition,[11]; at 3.7 µM,3%
same,growth inhibition,[11]; [17],8%
same,growth inhibition,[11]; at 11.0 µM,-5%
same,growth inhibition,[11]; at 33.0 µM,-7%
same,growth inhibition,[11]; [18],6%
same,growth inhibition,[11]; at 50.0 µM,-14.8%
same,growth inhibition,[11]; at 100.0 µM,2%
same,growth inhibition,[12]; at 1.2 µM,0%
same,growth inhibition,[12]; at 3.7 µM,0%
same,growth inhibition,[12]; at 11.0 µM,-1%
same,growth inhibition,[12]; at 33.0 µM,2%
same,growth inhibition,[12]; at 100.0 µM,26%
same,growth inhibition,[13]; at 1.2 µM,-4%
same,growth inhibition,[13]; at 3.7 µM,3%
same,growth inhibition,[13]; at 11.0 µM,1%
same,growth inhibition,[13]; at 33.0 µM,9%
same,growth inhibition,[13]; at 100.0 µM,68%
same,growth inhibition,[14]; at 1.2 µM,-2%
same,growth inhibition,[14]; at 3.7 µM,-1%
same,growth inhibition,[14]; at 11.0 µM,6%
same,growth inhibition,[14]; at 33.0 µM,9%
same,growth inhibition,[14]; at 100.0 µM,31%
same,growth inhibition,[15]; [17],7%
same,growth inhibition,[15]; [18],19%
same,growth inhibition,[15]; at 50.0 µM,27.8%
same,growth inhibition,[16]; at 1.2 µM,-2%
same,growth inhibition,[16]; at 3.7 µM,-2%
same,growth inhibition,[16]; at 11.0 µM,3%
same,growth inhibition,[16]; at 33.0 µM,12%
same,growth inhibition,[16]; at 100.0 µM,58%
C=C(CN(C)C)C(=O)c1cc(C)ccc1C,growth inhibition,[1]; at 1.2 µM,5%
same,growth inhibition,[1]; at 3.7 µM,32%
same,growth inhibition,[1]; at 11.0 µM,85% (active)
same,growth inhibition,[1]; at 33.0 µM,99% (active)
same,growth inhibition,[1]; at 100.0 µM,99% (active)
same,growth inhibition,[2]; at 1.2 µM,8%
same,growth inhibition,[2]; at 3.7 µM,23%
same,growth inhibition,[2]; at 11.0 µM,56%
same,growth inhibition,[2]; at 33.0 µM,98% (active)
same,growth inhibition,[2]; at 100.0 µM,99% (active)
same,growth inhibition,[3]; at 1.2 µM,1%
same,growth inhibition,[3]; at 3.7 µM,9%
same,growth inhibition,[3]; at 11.0 µM,32%
same,growth inhibition,[3]; at 33.0 µM,80% (active)
same,growth inhibition,[3]; at 100.0 µM,98% (active)
same,growth inhibition,[4]; at 1.2 µM,2%
same,growth inhibition,[4]; at 3.7 µM,19%
same,growth inhibition,[4]; at 11.0 µM,80% (active)
same,growth inhibition,[4]; at 33.0 µM,99% (active)
same,growth inhibition,[4]; at 100.0 µM,99% (active)
same,growth inhibition,[5]; at 1.2 µM,4%
same,growth inhibition,[5]; at 3.7 µM,23%
same,growth inhibition,[5]; [17],24%
same,growth inhibition,[5]; at 11.0 µM,83% (active)
same,growth inhibition,[5]; at 33.0 µM,98% (active)
same,growth inhibition,[5]; [18],99% (active)
same,growth inhibition,[5]; at 50.0 µM,99.4% (active)
same,growth inhibition,[5]; at 100.0 µM,99% (active)
same,growth inhibition,[6]; at 1.2 µM,17%
same,growth inhibition,[6]; at 3.7 µM,38%
same,growth inhibition,[6]; [17],5%
same,growth inhibition,[6]; at 11.0 µM,86% (active)
same,growth inhibition,[6]; at 33.0 µM,99% (active)
same,growth inhibition,[6]; [18],99% (active)
same,growth inhibition,[6]; at 50.0 µM,99.4% (active)
same,growth inhibition,[6]; at 100.0 µM,99% (active)
same,growth inhibition,[7]; at 1.2 µM,9%
same,growth inhibition,[7]; at 3.7 µM,21%
same,growth inhibition,[7]; at 11.0 µM,80% (active)
same,growth inhibition,[7]; at 33.0 µM,99% (active)
same,growth inhibition,[7]; at 100.0 µM,99% (active)
same,growth inhibition,[8]; [17],50%
same,growth inhibition,[8]; [18],99% (active)
same,growth inhibition,[8]; at 50.0 µM,99.5% (active)
same,growth inhibition,[9]; at 1.2 µM,10%
same,growth inhibition,[9]; at 3.7 µM,22%
same,growth inhibition,[9]; at 11.0 µM,40%
same,growth inhibition,[9]; at 33.0 µM,98% (active)
same,growth inhibition,[9]; at 100.0 µM,98% (active)
same,growth inhibition,[10]; [17],7%
same,growth inhibition,[10]; [18],99% (active)
same,growth inhibition,[10]; at 50.0 µM,99.2% (active)
same,growth inhibition,[11]; at 1.2 µM,5%
same,growth inhibition,[11]; at 3.7 µM,28%
same,growth inhibition,[11]; [17],61%
same,growth inhibition,[11]; at 11.0 µM,90% (active)
same,growth inhibition,[11]; at 33.0 µM,99% (active)
same,growth inhibition,[11]; [18],99% (active)
same,growth inhibition,[11]; at 50.0 µM,98.8% (active)
same,growth inhibition,[11]; at 100.0 µM,99% (active)
same,growth inhibition,[12]; at 1.2 µM,3%
same,growth inhibition,[12]; at 3.7 µM,16%
same,growth inhibition,[12]; at 11.0 µM,75% (active)
same,growth inhibition,[12]; at 33.0 µM,99% (active)
same,growth inhibition,[12]; at 100.0 µM,99% (active)
same,growth inhibition,[13]; at 1.2 µM,12%
same,growth inhibition,[13]; at 3.7 µM,32%
same,growth inhibition,[13]; at 11.0 µM,89% (active)
same,growth inhibition,[13]; at 33.0 µM,99% (active)
same,growth inhibition,[13]; at 100.0 µM,99% (active)
same,growth inhibition,[14]; at 1.2 µM,16%
same,growth inhibition,[14]; at 3.7 µM,40%
same,growth inhibition,[14]; at 11.0 µM,86% (active)
same,growth inhibition,[14]; at 33.0 µM,99% (active)
same,growth inhibition,[14]; at 100.0 µM,99% (active)
same,growth inhibition,[15]; [17],61%
same,growth inhibition,[15]; [18],99% (active)
same,growth inhibition,[15]; at 50.0 µM,99.2% (active)
same,growth inhibition,[16]; at 1.2 µM,16%
same,growth inhibition,[16]; at 3.7 µM,37%
same,growth inhibition,[16]; at 11.0 µM,86% (active)
same,growth inhibition,[16]; at 33.0 µM,98% (active)
same,growth inhibition,[16]; at 100.0 µM,99% (active)
